activation, Potency and viability data for 18 compounds are collected here from PubChem BioAssay (NCATS).

Structures are written as SMILES. Several values for one entry are separate records, joined by “and”; a condition that tells them apart may be missing. Identical values can stand only once. Inconclusive results are not listed. Values without a mark were called inactive. Activity calls are given as the source filed them. Unless noted, calls follow the shape of the dose curve; as a rule, active = well fitted curve in the direction sought with a large enough effect; inconclusive = small, poorly fitted or top-dose-only effect, or another doubt; inactive = no such curve, though single readings can be large; an effect the other way counts as inactive or inconclusive.

In assay [1] the target is Cellular tumor antigen p53 (Homo sapiens) (UniProt P04637). As to the kind of experiment: Primary qHTS for small molecule compounds that upregulate eGFP-tagged delta133p53alpha (in N-terminal) cells. (AID 2060322). Also: nearly all actives have a fitted effect of over 75% in size. Also: potency is read from the fitted curve at half-maximal effect.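 As to activation: series mostly up to about 56 µM; 0% = DMSO vehicle and 100% = reference activator.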 The note with it: NCI-H358 eGFP-delta133p53alpha fluorescence, 24 h; activation: hits give high values. Summed up:
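NCI-H358 cells pre-induced 24 h with 10 ng/ml doxycycline to express N-terminal eGFP-delta133p53alpha, then dosed 24 h at 37C without doxycycline; fixed, Hoechst-stained, GFP intensity by laser scanning cytometry, normalized to DMSO (0%) and 57.5 uM 5-azacytidine (100%).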

Assay [2] has the same target. As to the kind of experiment: Primary qHTS for small molecule compounds that upregulate eGFP-tagged delta133p53alpha (in C-terminal) cells. (AID 2060324). Also: potency is read from the fitted curve at half-maximal effect. Summed up:
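NCI-H358 cells with doxycycline-inducible D133p53a-eGFP (C-terminal tag), pre-induced 24 h with 100 ng/ml doxycycline, plated 800/well in doxycycline-free medium and treated 24 h at 37 °C with compound titrations. Cells were then fixed and Hoechst-stained, and GFP intensity was read by laser scanning cytometry.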

Assay [3] addresses Aldehyde dehydrogenase, mitochondrial (Homo sapiens) (UniProt P05091). Description: qHTS for Inhibitors of the Aldehyde Dehydrogenase Family (ALDH2) Confirmatory screens (AID 2061303; active = well fitted inhibition curve with a large enough effect; title and protocol of this record describe different tests; also: % is scaled to controls: 0 for no effect and ±100 for the full control effect; nearly all actives have a fitted effect of over 45% in size).
The target of assay [4] is Retinaldehyde dehydrogenase 3 (Homo sapiens) (UniProt P47895). Description: qHTS for Inhibitors of the Aldehyde Dehydrogenase Family (ALDH1A3) Confirmatory screens (AID 2061311). Also: potency is read from the fitted curve at half-maximal effect; nearly all actives have a fitted effect of over 60% in size.
Assay [5] has as its target Retinal dehydrogenase 2 (Homo sapiens) (UniProt O94788). Description: qHTS for Inhibitors of the Aldehyde Dehydrogenase Family (ALDH1A2) Confirmation screens (AID 2061314). Also: nearly all actives have a fitted effect of over 65% in size. Also: potency is read from the fitted curve at half-maximal effect.
Assay [6] has as its target Aldehyde dehydrogenase 1A1 (Homo sapiens) (UniProt P00352). Description: qHTS for Inhibitors of the Aldehyde Dehydrogenase Family (ALDH1A1) Confirmatory screens (AID 2061316). Also: nearly all actives have a fitted effect of over 65% in size. Also: potency is read from the fitted curve at half-maximal effect.
In assay [7] the target is Aldehyde dehydrogenase, mitochondrial (Homo sapiens) (UniProt P05091). As to the kind of experiment: qHTS for Inhibitors of the Aldehyde Dehydrogenase Family (ALDH2) Validation screens (AID 2061302; active = well fitted inhibition curve with a large enough effect; title and protocol of this record describe different tests;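 also: plate controls were DMSO vehicle for no effect and maximal DPI positive control response for full effect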).
Assay [8] is described as follows: BET inhibitor-based combinations targeting novel dependencies in MECOM-rearranged (r) AML: SET-2 cell line (AID 2202231). Also: nearly all actives have a fitted effect of over 35% in size. Also: potency is read from the fitted curve at half-maximal effect.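 As to viability: plate controls were DMSO treated cells for no effect and wells without cells for full effect.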 Conditions: SET-2 AML cells viability, CellTiter-Glo luminescence, 48 h; viability: hits give low values, concentration not given here. The procedure, abridged:
(§1)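 Here, 11-point titrations of each agent were applied to 500 seeded cells and incubated 48 hr; CellTiter-Glo signal, scaled against DMSO and empty wells, was integrated as AUC, then Z-scored within the individual line.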

Assay [9] in a line: BET inhibitor-based combinations targeting novel dependencies in MECOM-rearranged (r) AML: OCI-AML3 cell line (AID 2202232). Also: nearly all actives have a fitted effect of over 35% in size. Also: potency is read from the fitted curve at half-maximal effect. The note with it: Potency: OCI-AML3 viability. Summed up: as §1
Assay [10] is described as follows: BET inhibitor-based combinations targeting novel dependencies in MECOM-rearranged (r) AML: MV-4-11 cell line (AID 2202233). Also: nearly all actives have a fitted effect of over 45% in size. Also: potency is read from the fitted curve at half-maximal effect. Summed up:
(§2)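 Normalized to DMSO and empty-well controls, the luminescence data from CellTiter-Glo after 48 hr drug exposure were fitted across 11 concentrations. Reported metrics are area under the dose-response curve and its Z-transformed form.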

Assay [11] can be described thus: BET inhibitor-based combinations targeting novel dependencies in MECOM-rearranged (r) AML: HNT-34 cell line (AID 2202234). Also: nearly all actives have a fitted effect of over 35% in size. Also: potency is read from the fitted curve at half-maximal effect. Summed up: as §2
Assay [12] is described as follows: BET inhibitor-based combinations targeting novel dependencies in MECOM-rearranged (r) AML: UCSD-AML1 cell line (AID 2202235). Also: nearly all actives have a fitted effect of over 40% in size. Also: potency is read from the fitted curve at half-maximal effect. Summed up:
as §2

Assay [13] is described as follows: BET inhibitor-based combinations targeting novel dependencies in MECOM-rearranged (r) AML: AML-191 cell line (AID 2202236; also: nearly all actives have a fitted effect of over 35% in size; also: potency is read from the fitted curve at half-maximal effect). Summed up:
as §1

The target in assay [14] is Retinaldehyde dehydrogenase 3 (Homo sapiens) (UniProt P47895). As to the kind of experiment: qHTS for Inhibitors of the Aldehyde Dehydrogenase Family (ALDH1A3) Primary screen (AID 2061315).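 Also: plate controls were DMSO vehicle for no effect and reference inhibitor for full effect.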
Assay [15] in a line: BET inhibitor-based combinations targeting novel dependencies in MECOM-rearranged (r) AML: AML-194 cell line (AID 2202237;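 also: plate controls were vehicle wells for no effect and wells without cells for full effect; nearly all actives have a fitted effect of over 40% in size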). Summed up: as §1
A short description of assay [16]: qHTS for Inhibitors of the Aldehyde Dehydrogenase Family (ALDH1A2, ALDH1A3, ALDH2, ALDH3A1) (AID 2061307). Also: nearly all actives have a fitted effect of over 50% in size.
The target in assay [17] is Retinaldehyde dehydrogenase 3 (Homo sapiens) (UniProt P47895). Description: qHTS for Inhibitors of the Aldehyde Dehydrogenase Family (ALDH1A3) Validation screen (AID 2061312). Also: % is scaled to controls: 0 for no effect and ±100 for the full control effect; nearly all actives have a fitted effect of over 45% in size.

Sequence of Cellular tumor antigen p53 (Homo sapiens) (P04637 whole entry, looked up): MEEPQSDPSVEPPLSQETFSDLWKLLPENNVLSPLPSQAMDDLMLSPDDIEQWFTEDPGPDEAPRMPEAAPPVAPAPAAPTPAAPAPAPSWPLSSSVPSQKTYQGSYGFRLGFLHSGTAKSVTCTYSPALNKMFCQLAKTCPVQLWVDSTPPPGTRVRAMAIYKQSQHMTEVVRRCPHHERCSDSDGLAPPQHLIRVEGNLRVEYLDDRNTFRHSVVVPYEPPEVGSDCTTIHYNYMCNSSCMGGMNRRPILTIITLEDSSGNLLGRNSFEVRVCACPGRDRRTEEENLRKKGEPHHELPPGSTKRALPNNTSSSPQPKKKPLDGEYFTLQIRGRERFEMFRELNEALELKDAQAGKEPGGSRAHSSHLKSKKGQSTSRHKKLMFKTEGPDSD

For `O=C(c1cc(O)c(O)c([N+](=O)[O-])c1)c1ccccc1F`, in assay [1], the activation was -61.3%. Moreover, the Potency result in assay [2], in assay [3] and in assay [5] was “inactive” throughout. The Potency was 3.18 µM (active) in assay [4] and 12.7 µM (active) in assay [6].
With `NCCc1cnc[nH]1`, the activation in [1] was -5.21% and -25.1% and -31.8%. Further, the Potency result in [2], in assay [7], in assay [9], in [11], in [12] and in [13] was “inactive” each time. Further, the viability in [8] is 93.4%. For the same compound, the Potency in assay [10] was 8.33 µM (active).
For the compound `CC[C@@]1(O)C(=O)OCc2c1cc1n(c2=O)Cc2cc3c(CN(C)C)c(O)ccc3nc2-1`, the Potency was 24.6 µM (active) and 3.38 µM (active) in [1]; 6.75 µM (active) in [2]; 0.0372 µM (active) in assay [8]; 0.0186 µM (active) in [9]; 0.0118 µM (active) in assay [10]; 0.0083 µM (active) in [11]. Also, the Potency in [12] was 0.0166 µM (active); in assay [13], 0.0209 µM (active). Besides, the Potency entry in assay [7] and in [14] was “inactive” throughout.
Regarding `Clc1ccc2nsnc2c1NC1=NCCN1`, the activation in [1] was 17.5% and 19.5%. Also, the Potency result in assay [2], in assay [7], in assay [9], in [11], in [12] and in assay [13] was “inactive” each time. Further, the Potency result in [15] was “inactive”. Also, in assay [8], the viability is 111%.
As for `Brc1c(NC2=NCCN2)ccc2nccnc12`, the activation in assay [1] is -0.565% and -20%. Further, the Potency result in [2] was “inactive”. The Potency was 11.3 µM (active) in assay [16], 5.65 µM (active) in [4], 8.96 µM (active) in assay [5] and 11.3 µM (active) in assay [6].
On to `COc1cc(/C=C(\C#N)C(=O)Nc2nnc(C(F)(F)F)s2)ccc1OCc1ccc(C(F)(F)F)cc1C(F)(F)F`, for which, in [1], the activation is -42%. For the same compound, the Potency result in assay [2], in assay [3], in assay [16], in assay [5], in assay [6] and in assay [10] was “inactive” in each case. For the same compound, the Potency entry in assay [11], in assay [12], in assay [13] and in assay [15] was “inactive” throughout. Also, in [8], the viability is 111%.
With `Cc1nc(N=Nc2cc(S(=O)(=O)O)c3cc([N+](=O)[O-])cc(S(=O)(=O)O)c3c2)c(COP(=O)(O)O)c(C=O)c1O`, in assay [1], the activation is -72.9%. Also, the Potency result in [2], in [3], in assay [16], in [17], in assay [5] and in [6] was “inactive” each time. For the same compound, the Potency in assay [4] is 22.5 µM (active).
Take `O=C(O)Cc1ccc(O)c(O)c1`: the activation in assay [1] is 10.9%. Further, the Potency result in [2] and in [16] was “inactive” each time. In assay [6], the Potency is 14.2 µM (active).
As to `Oc1ccccc1O`, the activation in assay [1] was -3.18%. Moreover, the Potency result in assay [2], in assay [7] and in assay [5] was “inactive” each time. Besides, the Potency in [6] was 11.3 µM (active).
For `COc1ccccc1N1CCN(CC(O)COc2cccc3ccccc23)CC1` (stereo unspecified), the activation in assay [1] was 17.1% and 24.3% and -36.9%. For the same compound, the Potency entry in assay [2], in assay [7] and in assay [15] was “inactive” in each case. For the same compound, the Potency was 13.2 µM (active) in assay [8], 14.8 µM (active) in assay [10] and 9.34 µM (active) in [13].
Regarding `Nc1nc(N)c2nc(CNc3ccc(C(=O)NC(CCC(=O)O)C(=O)O)cc3)cnc2n1` (stereo unspecified), the activation in [1] was 25.1% and -8.03%. Also, the Potency result in assay [2], in assay [7], in assay [9], in [10], in [11] and in assay [13] was “inactive” throughout. The Potency result in assay [15] is “inactive”. For the same compound, the viability in assay [8] was 90.9%.
Regarding `CC(C)(C)C(=O)Oc1ccc(S(=O)(=O)Nc2ccccc2C(=O)NCC(=O)O)cc1`, in assay [1], the activation was -5.86% and -2.63% and -11.2%. For the same compound, the Potency result in [2], in [7], in assay [9], in [10], in [11] and in assay [12] was “inactive” in each case. In addition, the Potency entry in [13] is “inactive”. The viability in [8] was 111%.
As for `CN1C(C(=O)Nc2ccccn2)=C(O)c2ccccc2S1(=O)=O`, in assay [1], the activation was -0.565% and -12.3% and -20.6%. For the same compound, the Potency entry in assay [2], in assay [7], in assay [9], in [10], in [11] and in [12] was “inactive” in each case. Also, the Potency result in assay [13] and in [15] was “inactive” each time. Further, the viability in [8] was 105%.
In the case of `Cn1ccc2cc3c(cc21)CCN3C(=O)Nc1cccnc1`, the activation in assay [1] was 20.1% and 12% and -55.1%. The Potency entry in [2], in assay [7], in assay [10], in [13] and in assay [15] was “inactive” in each case. Moreover, the viability in assay [8] was 105%.
As for `NC(=O)OCC(COC(N)=O)c1ccccc1`, the activation in [1] was -10.4% and 18.4% and 1.5%. The Potency entry in [2], in [7], in [9], in assay [10], in [11] and in assay [12] was “inactive” each time. Further, the Potency result in assay [13] was “inactive”. Further, the viability in assay [8] is 119%.
Consider `Cc1c(OCC(F)(F)F)ccnc1CS(=O)c1nc2ccccc2[nH]1` (stereo unspecified), for which the activation in assay [1] is 8.47% and 28.3%. Moreover, the Potency result in assay [2], in assay [7], in assay [11], in assay [12], in assay [13] and in assay [15] was “inactive” each time.
Regarding `Cc1ccc2c(c1)C(N1CCN(C)CC1)=Nc1cccnc1N2`, the activation in assay [1] was 13.7%. Further, the Potency result in [2] and in assay [7] was “inactive” in each case. For the same compound, in assay [6], the Potency was 12.7 µM (active).
`O=C(c1ccccc1)c1ccc2n1CCC2C(=O)O` (stereo unspecified): the activation in assay [1] is -6.21% and -3.1%. For the same compound, the Potency result in [2], in assay [7], in [9], in [10], in assay [11] and in assay [12] was “inactive” throughout. Besides, the Potency result in assay [13] and in assay [15] was “inactive” throughout. Besides, the viability in [8] was 104%.
